# Laboratory results published in PubChem BioAssay AID1159580 (chemical genetic matrix, 2015).
# In all, about 5,500 compounds went through this assay and about 2,000 (36%) were called active. Not shown: some 18% with an inconclusive outcome. The list shows a part of the results. Unmarked numbers belong to inactive results. Cut-off read from the data, not from the text of the source: active = normalized growth mostly below about 0.91 (no sharp cut-off); inconclusive = no clear call, values can overlap the other calls; inactive = mostly above about 0.92.
# Experiment: chemical genetic growth profiling, strain panel (AID 1159580);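 note: tested at 20 µM; growth read once vehicle control cultures reached saturation at 30 °C; 1 = growth at the plate median or of vehicle wells; lower values mean less growth of the strain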
# Conditions: S. cerevisiae deletion strains, growth OD
compound,measurement,setting,value
CCOC(=O)c1oc2c(OC)c(O)cc(O)c2c(=O)c1-c1cc(OC)c(OC)c(OC)c1,normalized growth,"locus YAL021C, strain ccr4, active compounds read low",0.985
same,normalized growth,"locus YAL026C, strain drs2, active compounds read low",0.974
same,normalized growth,"locus YAL030W, strain snc1, active compounds read low",0.968
same,normalized growth,"locus YBL061C, strain skt5, active compounds read low",0.976
same,normalized growth,"locus YBR009C, strain hhf1, active compounds read low",0.972
same,normalized growth,"locus YBR023C, strain chs3, active compounds read low",0.972
same,normalized growth,"locus YBR171W, strain sec66, active compounds read low",0.956
same,normalized growth,"locus YBR231C, strain swc5, active compounds read low",0.974
same,normalized growth,"locus YBR279W, strain paf1, active compounds read low",0.987
same,normalized growth,"locus YCL011C, strain gbp2, active compounds read low",0.976
same,normalized growth,"locus YCL016C, strain dcc1, active compounds read low",0.977
same,normalized growth,"locus YCL061C, strain MRC1, active compounds read low",0.966
same,normalized growth,"locus YCL069W, strain vba3, active compounds read low",0.989
same,normalized growth,"locus YCR088W, strain abp1, active compounds read low",0.972
same,normalized growth,"locus YDL005C, strain med2, active compounds read low",0.993
same,normalized growth,"locus YDL040C, strain nat1, active compounds read low",0.983
same,normalized growth,"locus YDR001C, strain nth1, active compounds read low",0.982
same,normalized growth,"locus YDR069C, strain doa4, active compounds read low",0.991
same,normalized growth,"locus YDR137W, strain rgp1, active compounds read low",0.799 (active)
same,normalized growth,"locus YDR159W, strain sac3, active compounds read low",0.973
same,normalized growth,"locus YDR195W, strain ref2",1.05
same,normalized growth,"locus YDR297W, strain sur2, active compounds read low",0.979
same,normalized growth,"locus YDR334W, strain swr1, active compounds read low",0.98
same,normalized growth,"locus YDR335W, strain msn5, active compounds read low",0.971
same,normalized growth,"locus YDR392W, strain spt3, active compounds read low",0.878
same,normalized growth,"locus YEL003W, strain gim4, active compounds read low",0.978
same,normalized growth,"locus YEL037C, strain rad23, active compounds read low",0.98
same,normalized growth,"locus YEL061C, strain CIN8 (second series), active compounds read low",0.978
same,normalized growth,"locus YER015W, strain faa2, active compounds read low",0.986
same,normalized growth,"locus YER016W, strain bim1, active compounds read low",0.969
same,normalized growth,"locus YER111C, strain swi4, active compounds read low",0.989
same,normalized growth,"locus YER155C, strain BEM2 (second series), active compounds read low",0.947
same,normalized growth,"locus YFR010W, strain ubp6, active compounds read low",0.986
same,normalized growth,"locus YGL167C, strain pmr1, active compounds read low",0.957
same,normalized growth,"locus YGL173C, strain kem1, active compounds read low",0.965
same,normalized growth,"locus YGL227W, strain vid30, active compounds read low",0.959
same,normalized growth,"locus YGL240W, strain doc1, active compounds read low",0.948
same,normalized growth,"locus YGL253W, strain hxk2, active compounds read low",0.974
same,normalized growth,"locus YHR013C, strain ard1, active compounds read low",1.01
same,normalized growth,"locus YHR027C, strain rpn1, active compounds read low",0.985
same,normalized growth,"locus YHR142W, strain chs7, active compounds read low",0.955
same,normalized growth,"locus YJL092W, strain hpr5, active compounds read low",0.973
same,normalized growth,"locus YJL095W, strain BCK1 (second series), active compounds read low",0.975
same,normalized growth,"locus YJL115W, strain asf1, active compounds read low",0.986
same,normalized growth,"locus YJL129C, strain trk1, active compounds read low",0.977
same,normalized growth,"locus YJL154C, strain vps35, active compounds read low",0.984
same,normalized growth,"locus YJL164C, strain tpk1, active compounds read low",0.964
same,normalized growth,"locus YJL166W, strain qcr8, active compounds read low",0.975
same,normalized growth,"locus YJL187C, strain SWE1, active compounds read low",0.985
same,normalized growth,"locus YKL160W, strain elf1, active compounds read low",0.966
same,normalized growth,"locus YKR026C, strain gcn3, active compounds read low",0.97
same,normalized growth,"locus YKR091W, strain srl3, active compounds read low",0.973
same,normalized growth,"locus YLL001W, strain dnm1, active compounds read low",0.98
same,normalized growth,"locus YLL026W, active compounds read low",0.968
same,normalized growth,"locus YLL041C, strain sdh2, active compounds read low",0.974
same,normalized growth,"locus YLR027C, strain aat2, active compounds read low",0.972
same,normalized growth,"locus YLR221C, strain rsa3, active compounds read low",0.972
same,normalized growth,"locus YLR258W, strain gsy2, active compounds read low",0.969
same,normalized growth,"locus YLR262C, strain YPT6 (second series), active compounds read low",0.82 (active)
same,normalized growth,"locus YLR320W, strain mms22, active compounds read low",0.901
same,normalized growth,"locus YLR342W, strain FKS1, active compounds read low",0.971
same,normalized growth,"locus YLR357W, strain rsc2, active compounds read low",1
same,normalized growth,"locus YLR370C, strain arc18, active compounds read low",0.972
same,normalized growth,"locus YLR384C, strain iki3, active compounds read low",0.982
same,normalized growth,"locus YML120C, strain ndi1, active compounds read low",0.973
same,normalized growth,"locus YMR058W, strain fet3, active compounds read low",0.976
same,normalized growth,"locus YMR125W, strain sto1, active compounds read low",0.985
same,normalized growth,"locus YMR129W, active compounds read low",0.978
same,normalized growth,"locus YMR205C, strain PFK2, active compounds read low",0.933
same,normalized growth,"locus YMR231W, strain pep5, active compounds read low",0.997
same,normalized growth,"locus YNL071W, strain lat1, active compounds read low",0.959
same,normalized growth,"locus YNL209W, strain ssb2, active compounds read low",0.98
same,normalized growth,"locus YNL248C, strain rpa49, active compounds read low",0.958
same,normalized growth,"locus YNL322C, strain KRE1 (second series), active compounds read low",0.971
same,normalized growth,"locus YNR049C, strain mso1, active compounds read low",0.974
same,normalized growth,"locus YOR001W, strain rrp6, active compounds read low",0.969
same,normalized growth,"locus YOR070C, strain gyp1, active compounds read low",0.973
same,normalized growth,"locus YOR080W, strain dia2, active compounds read low",0.985
same,normalized growth,"locus YOR083W, strain WHI5, active compounds read low",0.965
same,normalized growth,"locus YOR106W, strain vam3, active compounds read low",0.975
same,normalized growth,"locus YOR265W, strain rbl2, active compounds read low",0.974
same,normalized growth,"locus YOR270C, strain vph1, active compounds read low",0.915
same,normalized growth,"locus YOR290C, strain snf2, active compounds read low",0.959
same,normalized growth,"locus YPL051W, strain arl3, active compounds read low",0.963
same,normalized growth,"locus YPL078C, strain atp4, active compounds read low",0.973
same,normalized growth,"locus YPL106C, strain sse1, active compounds read low",0.997
same,normalized growth,"locus YPL240C, strain hsp82, active compounds read low",0.964
